Read-out in assay [1]: glucuronosyltransferase (UGT1A1), UGT1A1 (gene 54658)
Briefly: CLD_UGT1A1_6hr: CellzDirect (CLD) Gene Expression Assay for glucuronosyltransferase (UGT1A1) at 6 hours (AID 2283672). Summed up: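 Primary human hepatocytes from two donor preparations, dosed with fresh solutions in 0.2% DMSO, harvested at 6 h. UGT1A1 mRNA measured by qNPA chemiluminescence; induction fitted upward versus DMSO.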

Read-out in assay [2]: Cytochrome P450 2C19 (Homo sapiens) (UniProt P33261)
The assay is described as follows: CLD_CYP2C19_6hr: CellzDirect (CLD) Gene Expression Assay for xenobiotic metabolism (CYP2C19) at 6 hours (AID 2283678). Summed up: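 Primary human hepatocytes from two donor preparations were dosed daily, with 0.2% DMSO as vehicle, and harvested 6 h after dosing. CYP2C19 mRNA induction was measured by qNPA chemiluminescence and fitted as gain of signal against DMSO.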

Assay [3] in a line: CCTE_Padilla_ZF_144hpf_TERATOSCORE: (Legacy) CCTE's 144 Hour Post-fertilization zebrafish Assay Teratoscore, Padilla Lab (AID 2283679; active = hit-call score of the fitted dose curve at least 0.9, where 1 is the maximum; inactive = score below 0.9;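 as to AC50: zebrafish embryos with chorions exposed by immersion from 6-8 hpf to 5 dpf with daily renewal; teratogenicity score from eye scoring of death hatching and malformations at 144 hpf; higher score means more developmental defects relative to DMSO baseline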). Summed up:
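Larvae scored by eye at 144 hpf for death, hatching and malformations after a day in clean Hanks'. Before that, daily-renewed exposure at 80 uM (0.4% DMSO, 26C) from roughly 6-8 hpf through 5 dpf, 4 embryos per chemical.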

Read-out in assay [4]: xenobiotic metabolism (CYP1A2), CYP1A2 (gene 1544)
Briefly: CLD_CYP1A2_24hr: CellzDirect (CLD) Gene Expression Assay for xenobiotic metabolism (CYP1A2) at 24 hours (AID 2283683). The essentials: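 Primary human hepatocytes from two donor preparations dosed daily with multiple concentrations of chemical, 0.2% DMSO vehicle. CYP1A2 mRNA at 24 h quantified by qNPA chemiluminescence; gain of signal analyzed relative to DMSO. Cytotoxicity flagged by phase-contrast morphology.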

Read-out in assay [5]: Cytochrome P450 3A4 (Homo sapiens) (UniProt P08684)
The assay is described as follows: CLD_CYP3A4_48hr: CellzDirect (CLD) Gene Expression Assay for xenobiotic metabolism (CYP3A4) at 48 hours (AID 2283698). The essentials:
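Primary human hepatocytes from two donor preparations dosed daily for two days with multiple chemical concentrations, 0.2% DMSO vehicle. CYP3A4 mRNA at 48 h by quantitative nuclease protection assay, chemiluminescence, positive fit versus DMSO; cytotoxicity flagged morphologically.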

Read-out in assay [6]: Cytochrome P450 2B6 (Homo sapiens) (UniProt P20813)
The assay is described as follows: CLD_CYP2B6_48hr: CellzDirect (CLD) Gene Expression Assay for xenobiotic metabolism (CYP2B6) at 48 hours (AID 2283699).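 Also: actives raise transcript level above DMSO so potency reflects induction.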 The essentials: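 Primary human hepatocytes dosed daily for two days over multiple concentrations, 0.2% DMSO vehicle; CYP2B6 mRNA quantified at 48 h by qNPA chemiluminescence. Induction fitted as gain of signal versus DMSO; cytotoxicity annotated by morphology.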

Assay [7] in a line: CLD_ACTIN_48hr: CellzDirect (CLD) Gene Expression Assay for Baseline Control (Actin) at 48 hours (AID 2283702). The essentials: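 Primary human hepatocytes (two donor preparations) dosed daily for two days with ToxCast chemicals at multiple concentrations versus 0.2% DMSO vehicle; harvested at 48 h. Actin mRNA measured as a background control by quantitative nuclease protection assay with chemiluminescence.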

Read-out in assay [8]: xenobiotic metabolism (CYP1A2), CYP1A2 (gene 1544)
The assay is described as follows: CLD_CYP1A2_48hr: CellzDirect (CLD) Gene Expression Assay for xenobiotic metabolism (CYP1A2) at 48 hours (AID 2283703). Summed up: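 Primary human hepatocytes from two donor preparations were dosed daily for two days at multiple concentrations in 0.2% DMSO vehicle. CYP1A2 mRNA was measured at 48 hours by chemiluminescent quantitative nuclease protection assay, with gain of signal fitted versus DMSO and cytotoxicity annotated from morphology.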

Read-out in assay [9]: xenobiotic metabolism (CYP1A1), CYP1A1 (gene 1543)
Briefly: CLD_CYP1A1_48hr: CellzDirect (CLD) Gene Expression Assay for xenobiotic metabolism (CYP1A1) at 48 hours (AID 2283705). The essentials: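 Primary human hepatocytes from two donors dosed daily for two days at multiple concentrations, 0.2% DMSO vehicle; CYP1A1 mRNA induction at 48 h by qNPA chemiluminescence. Cytotoxicity noted by phase-contrast morphology.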

Read-out in assay [10]: ABC Transporter (ABCB1), ABCB1 (gene 5243)
Briefly: CLD_ABCB1_24hr: CellzDirect (CLD) Gene Expression Assay for ABC Transporter (ABCB1) at 24 hours (AID 2283684). The essentials:
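Primary human hepatocytes, two donor preparations, dosed daily with fresh solutions; vehicle 0.2% DMSO; harvested at 24 h. ABCB1 mRNA measured by quantitative nuclease protection assay (chemiluminescence); morphology-based cytotoxicity annotated.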

Read-out in assay [11]: Glyceraldehyde-3-phosphate dehydrogenase (Homo sapiens) (UniProt P04406)
The assay is described as follows: CLD_GAPDH_48hr: CellzDirect (CLD) Gene Expression Assay for Baseline Control (Glyceraldehyde 3-phosphate dehydrogenase) at 48 hours (AID 2283706).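 Also: active means higher GAPDH mRNA than DMSO vehicle.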 The essentials:
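Primary human hepatocytes dosed daily for two days with fresh chemical at multiple concentrations, 0.2% DMSO vehicle; GAPDH mRNA measured at 48 h by quantitative nuclease protection assay with chemiluminescence, fitted upward relative to DMSO as background control.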

Read-out in assay [12]: Cytochrome P450 2C9 (Homo sapiens) (UniProt P11712)
Briefly: CLD_CYP2C9_48hr: CellzDirect (CLD) Gene Expression Assay for xenobiotic metabolism (CYP2C9) at 48 hours (AID 2283701; active = hit-call score of the fitted dose curve at least 0.9, where 1 is the maximum; inactive = score below 0.9). The essentials:
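Primary human hepatocytes (two donor preparations) dosed daily for two days with test chemicals, 0.2% DMSO vehicle; harvested at 48 h. mRNA induction quantified by qNPA chemiluminescence, fitted for gain of signal against DMSO baseline; cytotoxicity annotated from phase-contrast morphology.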

Read-out in assay [13]: ABC Transporter (ABCB11), ABCB11 (gene 8647)
The assay is described as follows: CLD_ABCB11_48hr: CellzDirect (CLD) Gene Expression Assay for ABC Transporter (ABCB11) at 48 hours (AID 2283697). Summed up: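 Primary human hepatocytes from two donor preparations dosed daily for two days at multiple concentrations; 0.2% DMSO vehicle. ABCB11 mRNA at 48 h by quantitative nuclease protection assay, chemiluminescence; fitted for induction versus DMSO.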

Read-out in assay [14]: Broad substrate specificity ATP-binding cassette transporter ABCG2 (Homo sapiens) (UniProt Q9UNQ0)
Briefly: CLD_ABCG2_24hr: CellzDirect (CLD) Gene Expression Assay for ABC Transporter (ABCG2) at 24 hours (AID 2283685). Summed up:
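Primary human hepatocytes were dosed daily with ToxCast chemicals at multiple concentrations (vehicle 0.2% DMSO). ABCG2 mRNA was measured at 24 h by qNPA chemiluminescence; induction was scored as gain of signal versus DMSO.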

Read-out in assay [15]: xenobiotic metabolism (CYP1A1), CYP1A1 (gene 1543)
Briefly: CLD_CYP1A1_24hr: CellzDirect (CLD) Gene Expression Assay for xenobiotic metabolism (CYP1A1) at 24 hours (AID 2283673). The essentials: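 Primary human hepatocytes dosed daily with fresh solutions in 0.2% DMSO vehicle. mRNA measured at 24 h by quantitative nuclease protection assay with chemiluminescence; gain-of-signal fit versus DMSO, with morphology-based cytotoxicity flags.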

Read-out in assay [16]: Cytochrome P450 2B6 (Homo sapiens) (UniProt P20813)
The assay is described as follows: CLD_CYP2B6_24hr: CellzDirect (CLD) Gene Expression Assay for xenobiotic metabolism (CYP2B6) at 24 hours (AID 2283686). Summed up:
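Primary human hepatocytes dosed daily for two days with fresh solutions, harvested at 24 hours; mRNA induction quantified by qNPA chemiluminescence, gain of signal vs 0.2% DMSO vehicle. Cytotoxicity annotated from phase-contrast morphology.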

Several values for one entry are separate records, joined by “and”; a condition that tells them apart may be missing. Identical values can stand only once. Results filed as inconclusive are left out. Activity calls are given as the source filed them. The calls were made as follows, unless noted: active = hit-call score of the fitted dose curve at least 0.9, where 1 is the maximum; inconclusive = response in the unintended direction; inactive = score below 0.9.

Chain of Cytochrome P450 3A4 (Homo sapiens) (P08684 whole entry, looked up): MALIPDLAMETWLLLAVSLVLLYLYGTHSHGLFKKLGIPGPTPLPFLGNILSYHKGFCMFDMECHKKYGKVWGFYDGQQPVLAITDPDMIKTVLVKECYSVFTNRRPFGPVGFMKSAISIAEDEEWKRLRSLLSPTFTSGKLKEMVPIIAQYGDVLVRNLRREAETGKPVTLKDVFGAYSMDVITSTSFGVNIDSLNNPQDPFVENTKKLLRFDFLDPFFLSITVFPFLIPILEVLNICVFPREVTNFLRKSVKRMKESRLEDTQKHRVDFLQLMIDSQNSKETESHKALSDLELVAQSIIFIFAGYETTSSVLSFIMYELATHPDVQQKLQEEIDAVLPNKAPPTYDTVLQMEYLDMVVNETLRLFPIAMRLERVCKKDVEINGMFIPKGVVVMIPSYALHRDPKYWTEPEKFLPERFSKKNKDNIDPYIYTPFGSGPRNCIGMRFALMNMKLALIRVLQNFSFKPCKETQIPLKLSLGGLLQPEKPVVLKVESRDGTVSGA
Chain of Cytochrome P450 2C19 (Homo sapiens) (P33261 whole entry, looked up): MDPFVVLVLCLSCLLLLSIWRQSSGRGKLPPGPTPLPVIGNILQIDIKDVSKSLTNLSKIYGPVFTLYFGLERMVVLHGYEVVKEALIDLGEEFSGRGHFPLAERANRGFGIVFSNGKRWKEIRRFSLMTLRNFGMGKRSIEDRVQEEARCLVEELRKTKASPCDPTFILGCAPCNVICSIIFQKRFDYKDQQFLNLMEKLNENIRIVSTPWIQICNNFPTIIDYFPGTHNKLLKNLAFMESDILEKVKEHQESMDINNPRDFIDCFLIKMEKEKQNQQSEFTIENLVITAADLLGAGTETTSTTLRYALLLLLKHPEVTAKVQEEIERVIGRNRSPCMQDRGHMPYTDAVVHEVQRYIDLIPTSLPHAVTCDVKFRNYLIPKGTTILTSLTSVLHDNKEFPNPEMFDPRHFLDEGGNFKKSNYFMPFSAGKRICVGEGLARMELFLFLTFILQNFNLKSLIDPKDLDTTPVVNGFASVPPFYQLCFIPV
Chain of Glyceraldehyde-3-phosphate dehydrogenase (Homo sapiens) (P04406 whole entry, looked up): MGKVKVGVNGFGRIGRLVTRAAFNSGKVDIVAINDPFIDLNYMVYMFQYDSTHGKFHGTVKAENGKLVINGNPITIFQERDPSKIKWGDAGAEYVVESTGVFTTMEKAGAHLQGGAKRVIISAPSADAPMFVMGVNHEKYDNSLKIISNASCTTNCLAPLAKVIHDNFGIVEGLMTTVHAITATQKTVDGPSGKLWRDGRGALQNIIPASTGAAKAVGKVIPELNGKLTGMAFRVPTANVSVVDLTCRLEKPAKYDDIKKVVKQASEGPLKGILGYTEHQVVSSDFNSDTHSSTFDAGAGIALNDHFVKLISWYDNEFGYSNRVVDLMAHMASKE
Chain of Broad substrate specificity ATP-binding cassette transporter ABCG2 (Homo sapiens) (Q9UNQ0 whole entry, looked up): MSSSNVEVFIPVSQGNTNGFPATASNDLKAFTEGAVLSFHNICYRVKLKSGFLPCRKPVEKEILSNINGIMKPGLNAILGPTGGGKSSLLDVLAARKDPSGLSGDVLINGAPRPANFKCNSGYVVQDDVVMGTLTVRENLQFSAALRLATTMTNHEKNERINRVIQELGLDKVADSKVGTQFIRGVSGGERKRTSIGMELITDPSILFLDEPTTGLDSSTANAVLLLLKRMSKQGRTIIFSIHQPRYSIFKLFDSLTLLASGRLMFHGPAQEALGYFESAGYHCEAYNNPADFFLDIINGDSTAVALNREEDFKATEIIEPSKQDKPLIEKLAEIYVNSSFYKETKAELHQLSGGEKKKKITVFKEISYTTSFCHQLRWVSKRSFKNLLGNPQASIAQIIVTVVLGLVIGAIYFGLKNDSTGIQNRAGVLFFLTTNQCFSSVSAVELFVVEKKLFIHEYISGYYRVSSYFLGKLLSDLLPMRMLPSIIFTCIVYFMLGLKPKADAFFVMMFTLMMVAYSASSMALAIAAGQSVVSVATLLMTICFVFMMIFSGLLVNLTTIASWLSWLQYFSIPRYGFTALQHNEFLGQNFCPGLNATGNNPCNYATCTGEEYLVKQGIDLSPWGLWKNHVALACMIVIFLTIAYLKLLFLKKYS

With `CC(C)C1(C)N=C(c2nc3ccccc3cc2C(=O)O)NC1=O` (configuration not stated), the outcome in assay [1], in assay [2], in assay [3], in [4], in assay [5] and in assay [7] was inactive. Besides, the molecule was classed as inactive in [8] and in assay [9]. In assay [6], the AC50 is 0.000357 µM (active).
As for `CNC(=S)S`, the molecule was called inactive in assay [1], in [2], in assay [4], in [10], in assay [7] and in [9]. In assay [11], the outcome was inactive. Further, the AC50 in assay [8] is 20 µM (active).
For the molecule `CCNc1nc(Cl)nc(NC(C)C)n1`, the outcome in assay [1], in [2], in assay [3], in assay [10], in assay [12] and in assay [11] was inactive. The AC50 was 3.11 µM (active) in [4]; 14.2 µM (active) in assay [5]; 3.97 µM (active) in [6]; 10.2 µM (active) in [8]; 20 µM (active) in assay [9].
Regarding `COC(=O)C=C(C)OP(=O)(OC)OC`, the outcome in [1], in assay [4], in assay [10], in assay [13], in [5] and in [7] was inactive. The molecule was classed as inactive in [8] and in assay [9]. For the same molecule, the figures for the AC50 in [3] and in [6] were 48.1 µM (active) and 0.0004 µM (active), respectively.
In the case of `CCNc1nc(Cl)nc(NCC)n1`, the result in assay [1], in [3], in [10], in [5] and in [11] was inactive. Further, the AC50 in assay [4] was 5.26 µM (active); in [6] it was 6.18 µM (active); in assay [8] it was 8.97 µM (active); in assay [9], 3.92 µM (active).
Turning to `COC(=O)N(OC)c1ccccc1COc1ccn(-c2ccc(Cl)cc2)n1`, the call in assay [2], in assay [10], in [14] and in assay [6] was inactive. The AC50 in assay [3] was 0.192 µM (active); in [4], 0.545 µM (active); in [13], 35.7 µM (active); in assay [8] it was 0.54 µM (active); in assay [9], 1.9 µM (active).
On to `Cc1cc(Cl)ccc1OCC(=O)O`, for which the outcome in assay [1], in [2], in assay [3], in [10], in [14] and in assay [5] was inactive. Moreover, the molecule was classed as inactive in assay [6], in assay [12], in assay [7] and in [8].
Take `C=CC1(C)OC(=O)N(c2cc(Cl)cc(Cl)c2)C1=O` (configuration not stated): the outcome in assay [1], in [10], in [14], in [6], in assay [9] and in assay [11] was inactive. For the same molecule, the AC50 is 145 µM (active) in assay [3], 2.47 µM (active) in assay [4] and 0.966 µM (active) in assay [8].
For the molecule `CC1COC(Cn2cncn2)(c2ccc(Oc3ccc(Cl)cc3)cc2Cl)O1` (configuration not stated), the result in assay [1], in assay [10], in assay [14], in [5], in assay [6] and in assay [7] was inactive. For the same molecule, in assay [11], the molecule was classed as inactive. In addition, the AC50 in [3] is 5.5 µM (active); in assay [4] it was 0.729 µM (active); in assay [8] it was 0.397 µM (active); in [9], 2 µM (active).
For the molecule `C#CCOS(=O)OC1CCCCC1Oc1ccc(C(C)(C)C)cc1` (configuration not stated), the outcome in assay [1], in [10], in assay [14], in assay [13], in assay [12] and in assay [9] was inactive. The AC50 is 0.22 µM (active) in assay [3]; 3.11 µM (active) in assay [4]; 3.74 µM (active) in assay [5]; 2 µM (active) in [6]; 3.47 µM (active) in assay [8].
With `CS/C(C)=N/OC(=O)N(C)SN(C)C(=O)O/N=C(\C)SC`, the molecule was classed as inactive in assay [15], in [2], in assay [10], in assay [14], in [13] and in [7]. Moreover, the call in assay [8] and in assay [9] was inactive. The AC50 in assay [3] is 32.7 µM (active).
Consider `Cc1c(F)c(F)c(COC(=O)C2C(/C=C(\Cl)C(F)(F)F)C2(C)C)c(F)c1F` (configuration not stated), for which the call in [1], in assay [4], in assay [10], in assay [14], in assay [13] and in [7] was inactive. In addition, the AC50 in assay [3] is 0.00676 µM (active); in assay [5], 20 µM (active); in [6], 4.39 µM (active); in assay [8], 4.46 µM (active); in assay [9], 20 µM (active).
As for `Oc1ccccc1-c1ccccc1`, the molecule was classed as inactive in [1], in [14], in assay [13] and in assay [5]. For the same molecule, the AC50 in assay [3] is 53.4 µM (active); in assay [4] it was 20 µM (active); in assay [6] it was 8.64 µM (active); in assay [8] it was 9.96 µM (active).
In the case of `C=CCC1=C(C)C(OC(=O)C2C(C=C(C)C)C2(C)C)CC1=O` (configuration not stated), the molecule was called inactive in [1], in assay [4], in [10], in assay [14], in assay [16] and in [8]. The outcome in assay [9] was inactive. The AC50 in assay [3] is 1.54 µM (active) and 8.75 µM (active); in assay [6], 12.8 µM (active).
On to `COP(N)(=O)SC` (configuration not stated), for which the molecule was called inactive in [15], in [2], in assay [3], in assay [10], in assay [5] and in assay [12]. Besides, the result in assay [7] and in [8] was inactive.

As usually defined, the AC50 is the concentration giving half of the maximal activity seen.

Values taken from PubChem BioAssay (EPA / NIEHS).
